Measurements as given in the OligoGym collection.

target: CD48; experiment: pooled miR-30 sensor sort-seq; sequence = guide strand; conditions: shRNA
Also: reference of the scale not given here.

Sequence	sensor-assay potency score (higher = more potent)
TCAATTTTGATGACAGGCTTGG	0.186
TTCTATCTTCTCAATTTTGATG	-0.753
ATGTGTATCTCTATATCTCTGT	-0.19
TTGGCAAGTATAACACCTGGAG	-0.157
TAATGTTGTCACAATTTTGGGT	0.114
TGTAGTTTACAGACTCGCCAGG	-0.895
TTGTTTGTAGTTCTCAGGCAGG	-0.932
TATACAGTCTCTGTCCTGGTGA	-0.4
TTAGATTTTCTGGAATCCCATT	-1.01

target: CD58; experiment: as above; conditions: shRNA

Sequence	sensor-assay potency score (higher = more potent)
TTGCTCCATAGGACAATCCCAT	-1.06
TACAGCACAATACATGTTGTAA	-0.704
TTCTTCTTAAAGCAGCTGCTTC	-0.594
TTGTTTTTTCCATAGGACCTCT	-0.0433
TAAAGAAAGAACTTCATGGTAT	0.701
TAATAAGTTGATGACAGCCAAA	-1.7
TTAAAAGATGAGAAAGCTCTGA	-0.214
TTATCCTTTTGTTTTTTCCATA	-1.18
TTGAGTTACGTTTACATTGCTC	-0.143
TTCATATACAGCACAATACATG	-1.42
TTTAAAGGCACATTGCTTGGTA	0.706
TAAAAGATGAGAAAGCTCTGAA	0.844
TTAAAATATATACTGGTTGAGT	-0.467
TAATGCTCTGGTATCATGCATT	-0.599
TTTGTTGGGAAAAACAGCTGAT	-0.0646
TTACAAAAGTATCTACATCATC	-0.687
TATAAGTGCATATCTGTGTCTT	0.724
ATATACAGCACAATACATGTTG	0.0974
TATACAGCACAATACATGTTGT	-0.688
TTTCATACTCATCTTCATCTGA	0.555
TTGTGGAAGATCATTTTCCATC	-1.11
TAAAATAATTTAGTTATGCTGT	-0.222
TACATGTTGTAATTACTGCTAA	-0.161

target: CD86; experiment: as above; conditions: shRNA

Sequence	sensor-assay potency score (higher = more potent)
TTCTGTGACATTATCTTGAGAT	0.246
TAACTGTTGGAAGTACAGCTGT	-0.0777
TGATACATTGATACAAGCCCTT	-0.31
TAGCAAGCACTGACAGTTCAGA	-0.996
TAAGCTTGAATCTTCAGAGGAG	0.681
TATTGCTCGTAACATCAGGGAA	-0.935
TCTTGGTCTGTTCACTCTCTTC	-1.55
TCATATTGCTCGTAACATCAGG	-0.912
